Source: PubChem BioAssay
Only some compounds are listed: those with a hit (about 6.9% of all), similar ones and a draw of the others.
Her2 expr inh = inhibitors of human Her2 kinase expression; SKBR-3 HER2 protein level, AlphaScreen, 18-24 h; active compounds read low; HER2 level % of control, % at 10 µM; 0.69% of 65,000 active; AID 645;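 active = HER2 level under 5% of the carrier-only control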;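 note: 100% = DMSO carrier and 0% = 500 nM PU-H71 HSP90 inhibitor; lower value means stronger loss of Her2 protein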
FXIIa inh mix = factor XIIa (human) inhibition, mixture screen; purified FXIIa, fluorogenic substrate, pooled mixtures; inhibition, % at 5 µM; 0.2% of 62,000 active; AID 684;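 note: 0% = enzyme without compound and 100% = no enzyme blank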
M1 ag = M1 muscarinic receptor agonism; CHO-M1 cells, Fluo-4 calcium fluorescence, agonist mode; active compounds read high; 3% of 64,000 active; AID 626; B-score at 10 µM;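 active = fluorescence rise, raw or as B-score row- and column-corrected plate score, outside the 99.7% band of its plate's samples, either direction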
M1 antagonist = blocks the rat M1 muscarinic receptor response to acetylcholine. P08482. AID 628. B-score at 10 µM. CHO-M1 cells, Fluo-4 calcium, ACh EC80 antagonist mode; active compounds read low. 3.4% of 64,000 active;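 active = calcium fluorescence response, raw or row-and-column corrected B-score, differing from the plate sample mean either way at a set confidence level, mostly lower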
FXIa mix inh = inhibitors of human coagulation factor XIa, pooled mixtures; 0.19% of 62,000 active; P03951; inhibition, % at 5 µM; purified FXIa, fluorogenic substrate; AID 680;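 note: each value is inhibition by a whole ten-compound pool holding the compound; 0% = enzyme with no mixture and 100% = wells lacking enzyme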
JNK3 blocker = inhibitors of human JNK3 kinase | P53779 | purified JNK3 kinase activity, HTS | inhibition, % at 8 µM | 0.61% of 60,000 active | AID 746; in the data active = inhibition above about 17%;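 note: 0% = DMSO and 100% = reference inhibitor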
Target sequence (P53779 whole entry, looked up): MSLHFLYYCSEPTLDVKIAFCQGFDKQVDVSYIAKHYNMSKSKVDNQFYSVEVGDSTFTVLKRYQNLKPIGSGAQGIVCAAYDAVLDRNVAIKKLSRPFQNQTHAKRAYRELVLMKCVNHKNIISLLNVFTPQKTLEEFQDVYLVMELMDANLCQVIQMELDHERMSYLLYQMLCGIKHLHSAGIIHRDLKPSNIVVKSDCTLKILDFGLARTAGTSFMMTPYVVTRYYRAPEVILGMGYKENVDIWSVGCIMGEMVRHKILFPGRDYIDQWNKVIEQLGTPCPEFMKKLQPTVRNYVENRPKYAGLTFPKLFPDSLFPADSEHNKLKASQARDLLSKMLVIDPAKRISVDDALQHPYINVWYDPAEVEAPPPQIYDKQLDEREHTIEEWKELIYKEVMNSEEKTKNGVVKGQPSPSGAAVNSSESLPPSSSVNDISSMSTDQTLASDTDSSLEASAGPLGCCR
M1 antag confirm = confirmation of rat M1 muscarinic receptor antagonists | shares compounds with M1 antagonist | CHO-M1 cells, Fluo-4 calcium, ACh EC80 antagonism; active compounds read low | calcium response (max-min fluorescence) at 10 µM | 43% of 1,700 active | AID 677;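 active = calcium response below the same-plate mean of wells given acetylcholine alone at its 80%-effect dose, minus 3 SD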;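 note: raw fluorescence intensity difference in arbitrary instrument units and not normalized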
mGluR4 antag = mGluR4 (human) activity, M1 antagonist secondary assay | shares compounds with M1 antagonist | CHO-mGluR4 calcium flux, Fluo-4 fluorescence, glutamate EC80; active compounds read low | fluorescence response (max-min) at 10 µM | 0.9% of 1,700 active | AID 678;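 active = fluorescence response below the plate's average for near-maximal glutamate wells, less 3 SD of those wells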;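 note: raw unnormalized fluorescence span taken in the window right after glutamate addition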
An asterisk follows results filed as active; · = no result given. Cut-off read from the data, not from the text of the source, unless noted: active = inhibition above about 20% (passing the limit was not always enough); inactive = the rest.

SMILES	Her2 expr inh	FXIIa inh mix	M1 ag	M1 antagonist	FXIa mix inh	JNK3 blocker	M1 antag confirm	mGluR4 antag
CCOC(=O)c1ccc(Oc2c(C)oc3c(CN4CCN(C)CC4)c(O)ccc3c2=O)cc1	119	-15	-0.19	-4.4*	-5	7	405*	250
COc1ccc2c(=O)c3c(=O)n(Cc4ccco4)c(C4CCCCC4)nc3oc2c1	71	-1	-0.15	0.42	-1	4	·	·
CCOc1ccc(Nc2nc(Cc3nnc(SCC(N)=O)o3)cs2)cc1	58	9	-0.9	-1.7*	7	·	661	262
Cc1cccc(N2CCN(C(=O)Cn3ccc4ccccc4c3=O)CC2)c1C	85	7	-1.1	-0.029	2	1	·	·
Cc1n[nH]c(C)c1S(=O)(=O)N(CC(=O)Nc1ccc2c(c1)OCCO2)c1ccc(C(C)C)cc1	88	14	0.088	-0.035	7	-5	·	·
COC(=O)C1(S(=O)(=O)c2ccc(C)cc2)CCOCC1	94	·	·	·	·	·	·	·
O=C(CSc1nc2ccccc2[nH]1)NCCCn1ccnc1	·	-16	0.36	-0.14	8	-11	·	·
Cc1ccccc1N(CC(=O)NCCc1ccccc1)C(=O)c1ccc(N2CCCC2)nc1	106	-15	-0.95	-4.6*	4	-6	667	241
CCOC(=O)Cc1csc(SCc2nc3ccccc3c(=O)[nH]2)n1	100	10	-0.03	0.44	2	10	·	·
CCOC(=O)c1nnc2cc(-c3ccc(Br)cc3)nn2c1C	104	9	-0.63	0.18	-5	7	·	·
COc1ccc(/C(O)=C2/C(=O)C(=O)N(CCCN(C)C)C2c2cccnc2)cc1 (stereo not given)	92	1	0.23	0.043	9	1	·	·
COC(=O)c1ccsc1NC(=O)CN1C(=O)CCC1=O	99	3	-0.68	-0.3	3	-16	·	·
CC(Oc1ccc(Cl)cc1Cl)C(=O)NCc1ccncc1 (stereo not given)	117	6	0.64	-2.4*	7	·	605	223
CCC1CCCCN1CCCNC(=O)c1cn(CC(C)C)c(=O)c2cc(OC)c(OC)cc12 (stereo not given)	119	4	0	-1.2*	10	·	458*	250
CCn1nc(NC(=O)c2ccccn2)c2cc3cc(C)ccc3nc21	127	-1	-0.0062	1	-4	-4	·	·
c1cc2c3c(cccc3c1)C(N1CCCCC1)=N2	107	0	1.3	-6.8*	-1	-14	224*	247
COc1ccc(NC(=O)CCCn2c(=O)[nH]c3ccccc3c2=O)cc1	95	9	-0.56	-0.065	-1	9	·	·
CCN(CC)CCCn1c(C)cc2c(c1=O)C(c1cccc(Cl)c1)C(C#N)=C(N)O2 (stereo not given)	70	·	-0.55	-4.9*	·	2	644	227
Clc1ccc(C2=CSC3=NCCN23)cc1Cl	159	2	-0.22	-2.2*	0	7	535	241
COc1ccc2c(c1)Sc1ccccc1N2CCN(C)C	61	6	0.44	-8.6*	-8	-29	114*	247
Cc1ccc(N2CC(C(=O)Oc3cccc(N4C(=O)CCC4=O)c3)CC2=O)cc1 (stereo not given)	94	4	-1	0.74	9	3	·	·
CN(C)c1ccc(/C=N/n2ncc3ccccc32)cc1	71	5	-0.038	0.013	4	·	·	·
O=C(Nc1ccc2nc(-c3cccs3)c(-c3cccs3)nc2c1)N1CCOCC1	37	-22	0.16	-12*	7	-5	138*	206
CCCOC(=O)NC(CC)COC(=O)Nc1cccc(C)c1C (stereo not given)	95	0	-0.28	0.078	7	2	·	·
CCn1c(C)cc2c(c1=O)C(c1ccccc1Br)C(C#N)=C(N)O2 (stereo not given)	70	6	·	·	3	-7	·	·
SMILES	Her2 expr inh	FXIIa inh mix	M1 ag	M1 antagonist	FXIa mix inh	JNK3 blocker	M1 antag confirm	mGluR4 antag
CCOC(=O)Nc1ccc(OC)cc1S(=O)(=O)N1CCCCC1	84	13	-0.02	-0.97	-5	5	·	·
Cc1ccc(S(=O)(=O)Nc2nsc(N)n2)cc1	111	1	-0.018	-2.9*	6	7	641	213
O=S(=O)(c1ccc2oc(-c3ccncc3)nc2c1)c1ccc2oc(-c3ccncc3)nc2c1	89	-2	0.3	-0.034	4	-2	·	·
CN(C)S(=O)(=O)c1ccc(C(=O)OCC(=O)c2ccc(OC(F)F)cc2OC(F)F)cc1	137	-6	0.86	-0.34	2	-1	·	·
N=c1c(C(=O)NCc2ccco2)cc2c(=O)n3ccccc3nc2n1Cc1ccccc1	88	13	-0.083	-3*	3	2	589*	206
CCOc1ccc2oc(-c3ccccc3)c(C(=O)O)c2c1	93	5	0	-0.46	1	-8	·	·
CC1(C)CC(=O)CC(=NCC(=O)O)C1	69	5	0.54	-2.6*	2	-7	665	268
COc1ccc(N2CCN(C(=O)C(C)(C)Oc3ccc(Cl)cc3)CC2)cc1	86	3	0.078	-0.4	5	3	·	·
CCSc1nc2c(c(=O)[nH]c(=O)n2C)n1CC(O)COc1ccccc1C (stereo not given)	78	8	4.1	0.47	-1	0	·	·
CCc1nc(NCc2ccco2)c2oc3ccccc3c2n1	99	8	-0.0089	-3.9*	1	·	581	213
COc1ccccc1-c1nnc(SCC(=O)OC(C)C)o1	109	7	-0.48	-0.1	-3	3	·	·
CCc1cc2c(NCCN3CCCCC3)ncnc2s1	79	1	0.5	-4.3*	-28	·	534*	196
O=C(N1CCCCC1)C1(c2ccccc2)CCOCC1	109	2	0.64	0.28	4	1	·	·
CCSC1=C(C#N)C2(CCCCC2)C(C#N)=C(N)N1	106	4	-0.91	-2.7*	9	3	505	212
COc1cc(-c2cc(C(=O)N3CCN(c4ccccn4)CC3)c3ccccc3n2)cc(OC)c1OC	56	0	4.5	-3.8*	2	-3	697	213
COc1ccc(CNC(=O)NCc2ccc(OC)c(OC)c2)cc1OC	95	-4	-1.4	-2.4*	2	8	524	206
CCCc1nc2oc3c(NCCN(C)C)ncnc3c2c2c1CCCC2	85	0	1.8	-6.4*	5	-14	498	259
CCN(CC)c1ccc(C2C(C(=O)OCCOC)=C(C)NC3=C2C(=O)CCC3)cc1 (stereo not given)	78	2	-0.47	-10*	9	-3	222*	200
CCOC(=O)c1ccc(NC(=O)c2ccc(CN3CCOCC3)cc2)cc1	105	-18	1.6	-7.3*	-4	-1	418*	259
Cc1ccc(NC(=O)NC(=O)CN2C(=O)NC3(CCCCCCC3)C2=O)c(C)c1	111	-7	-0.12	-2.2*	-10	-4	588	164
